Source: PubChem BioAssay (National Center for Advancing Translational Sciences (NCATS))
Sampled rows, rich in hits. Any-hit rate of the full collection: about 19%.
DT40 TDP1 no CPT: qHTS for Inhibitors of human tyrosyl-DNA phosphodiesterase 1 (TDP1): qHTS in cells in absence of CPT. DT40 Tdp1-/- hTDP1 cells, no CPT, ATP luminescence, 48 h. hit rate 15% among 420,000. AID 686978, 2013. Potency, µM (top dose mostly 46.2 µM), for the others: at the highest dose activity change, negative = growth inhibition, most hits filed as inhibitors; note: potency is the fitted concentration of half-maximal effect; nearly all actives have a fitted effect of over 55% in size
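No-CPT arm: Tdp1-/-;hTDP1 DT40 cells (400/well) plus compounds, incubated ≥48 hr at 37 °C. Readout CellTiter-Glo luminescence.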
HT1080 IDH1KD tx: qHTS for induction of synthetic lethality in tumor cells producing 2HG: qHTS for the HT-1080-IDH1KD cell line; hit rate 2% among 360,000; HT-1080 IDH1 knockdown viability, ATP luminescence, 48 h; Potency, µM (series often up to 46.1 µM), without a hit: top-dose activity, negative = toxicity, actives largely listed as cytotoxic;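 note: potency is the fitted concentration of half-maximal effect; 0% = DMSO wells and -100% = cell-free medium wells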
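IDH1KD HT-1080 cells, 750/well, RPMI + 5% FBS; compound pinned after 2 h settling; 48 h, 37 °C; CellTiter-Glo luminescence; % activity normalised to DMSO and no-cell wells; curves fitted, classed by r2 and efficacy.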
DT40 TDP1 CPT: qHTS for Inhibitors of human tyrosyl-DNA phosphodiesterase 1 (TDP1): qHTS in cells in presence of CPT; chicken DT40 Tdp1-/-;hTDP1 cells + 20 nM CPT, ATP luminescence, 48 h; Potency, µM (highest dose often 46.2 µM), for the others: at the top dose activity change, negative = growth inhibition, usual class: inhibitors; hit rate 12% among 420,000; AID 686979, 2013; note: potency is the fitted concentration of half-maximal effect; nearly all actives have a fitted effect of over 55% in size
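Chicken DT40 Tdp1-/- cells complemented with human TDP1, 400 cells/well, exposed to compounds plus 20 nM camptothecin for at least 48 h at 37 C; viability read as ATP content by CellTiter-Glo luminescence.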
HT1080-NT tox: qHTS for induction of synthetic lethality in tumor cells producing 2HG: qHTS for the HT-1080-NT fibrosarcoma cell line | HT-1080-NT fibrosarcoma viability, CellTiter-Glo ATP luminescence, 48 h | Potency, µM (series often up to 46.1 µM), for the others: top-dose activity, negative = less viability, actives largely listed as cytotoxic | hit rate 1.6% among 360,000 | AID 686970, 2013;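 note: NT is the 2HG producing partner of a matched IDH1 knockdown line; potency is the fitted concentration of half-maximal effect; 0% = DMSO-treated cells and -100% = media-only wells without cells; nearly all actives have a fitted effect of over 55% in size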
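Luminescent CellTiter-Glo readout after 48 hours of compound exposure at 37 degrees C defined viability of HT-1080-NT cells. Activity was normalized to DMSO wells and cell-free media wells; concentration-response curves were fitted and assigned curve classes.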
ELG1 DNA repair: qHTS screen for small molecules that inhibit ELG1-dependent DNA repair in human embryonic kidney (HEK293T) cells expressing luciferase-tagged ELG1 | HEK293T ELG1-luciferase reporter, luminescence, 16 h; DNA damage induced by 5-fluorouridine | Potency, µM (top dose mostly 46.1 µM), inactives show at the top dose activity change, negative = inhibition, usual class: inhibitors | hit rate 2.3% among 330,000 | AID 504467, 2011; note: potency is the fitted concentration of half-maximal effect; nearly all actives have a fitted effect of over 55% in size
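Luminescence from the luciferase reporter, measured 30 min after ONE-Glo reagent at room temperature, was the read-out. Beforehand, 2,000 cells per well were exposed for 16 hr at 37 °C to 5-fluorouridine together with compound or vehicle.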
IL-1B inflam inh: qHTS for Inhibitors of Inflammasome Signaling: IL-1-beta AlphaLISA Primary Screen; THP-1 LPS/ATP IL-1B secretion, AlphaLISA, 16 h; hits give low values; activity change, % at 57.5 µM; hit rate 4.7% among 360,000; AID 743279, 2014; in the data active = activity change below about -50%; inconclusive = mostly about -30% to -49%
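Secreted IL-1B measured by AlphaLISA bead assay after 16 h compound exposure of THP-1 cells; compounds (final up to 57.5 uM) added 1 h before LPS (250 ng/mL) and ATP (1.25 mM) stimulation; lower signal means less secretion.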
Numbers without * were called inactive; ! = not confirmed by another sample. Unless noted, calls come from the whole dose curve; as a rule, active = well fitted curve in the direction sought with a large enough effect; inconclusive = small, poorly fitted or top-dose-only effect, or another doubt; inactive = no such curve, though single readings can be large; an effect the other way counts as inactive or inconclusive. Unless noted, % is set by controls: 0 for no effect and ±100 for the full control effect.

What do the screens show for `CC1=NN(CCC#N)C(=O)/C1=C/c1ccc(N(C)C)cc1`?
DT40 TDP1 no CPT: inconclusive; HT1080 IDH1KD tx: 20%; DT40 TDP1 CPT: 9%; HT1080-NT tox: 13%; ELG1 DNA repair: 10%; IL-1B inflam inh: -7

Results for O=C(Nc1ccc(F)cc1)c1ncn(-c2ccccc2)n1 ?
DT40 TDP1 no CPT: -12%; DT40 TDP1 CPT: -4%

How did CC(C)(C)C(=O)Cn1c(=O)n(-c2ccc(Cl)c(Cl)c2)c(=O)c2c3c(sc21)CCCC3 do in these assays?
DT40 TDP1 no CPT: -9%; DT40 TDP1 CPT: inconclusive

Results for COc1ccc(/C(N)=N/OC(=O)c2cccs2)cc1OC ?
DT40 TDP1 no CPT: inconclusive; HT1080 IDH1KD tx: -14%; DT40 TDP1 CPT: 12µM*; HT1080-NT tox: 8%; ELG1 DNA repair: -8%; IL-1B inflam inh: inconclusive

What do the screens show for `COc1ccc(-n2c(=O)c3c4c(sc3n(Cc3ccc(F)cc3)c2=O)CN(C(C)=O)CC4)c(OC)c1`?
DT40 TDP1 no CPT: 13µM*; DT40 TDP1 CPT: 21µM*

Results for O=C(c1cccc(Oc2ccc([N+](=O)[O-])cc2Cl)c1)N1CCCCC1 ?
DT40 TDP1 no CPT: -12%; HT1080 IDH1KD tx: 2%; DT40 TDP1 CPT: 1%; HT1080-NT tox: -1%; ELG1 DNA repair: 23µM*; IL-1B inflam inh: 27

How did CCOc1ccc(S(=O)(=O)N2CC(=O)Nc3ccccc32)cc1 do in these assays?
DT40 TDP1 no CPT: inconclusive; HT1080 IDH1KD tx: 12µM*; DT40 TDP1 CPT: inconclusive; HT1080-NT tox: inconclusive; ELG1 DNA repair: inconclusive; IL-1B inflam inh: 52

What do the screens show for `CC(C)[C@H](NC(=O)OCc1ccccc1)C(=O)N[C@@H](Cc1c[nH]c2ccccc12)C(=O)O`?
DT40 TDP1 no CPT: 1%; HT1080 IDH1KD tx: 0%; DT40 TDP1 CPT: 3%; HT1080-NT tox: 0%; ELG1 DNA repair: 0%; IL-1B inflam inh: 10

Results for COc1cccc(/C=C2\C(=O)N(c3cccc(C)c3)C(=O)c3ccccc32)c1 ?
DT40 TDP1 no CPT: inconclusive; HT1080 IDH1KD tx: 9%; DT40 TDP1 CPT: 26µM*; HT1080-NT tox: 3%; ELG1 DNA repair: inconclusive; IL-1B inflam inh: inconclusive

Results for COCCn1nnnc1CN(Cc1cc2cc(OC)c(OC)cc2[nH]c1=O)C1CCCC1 ?
DT40 TDP1 no CPT: 0%; HT1080 IDH1KD tx: -11%; DT40 TDP1 CPT: -8%; HT1080-NT tox: -12%; ELG1 DNA repair: inconclusive; IL-1B inflam inh: 0

Results for Cc1cccc2sc(NC(=O)CCn3cccc3)nc12 ?
DT40 TDP1 no CPT: -24%; HT1080 IDH1KD tx: -19%; DT40 TDP1 CPT: 5%; HT1080-NT tox: -10%; ELG1 DNA repair: -5%; IL-1B inflam inh: -52*

Results for CCCCn1c(O)c2n(c1=O)Cc1ccccc1N=C2c1ccc(C)cc1 ?
DT40 TDP1 no CPT: -14%; HT1080 IDH1KD tx: -3%; DT40 TDP1 CPT: -27%; HT1080-NT tox: 0%; IL-1B inflam inh: 4

How did CCN(CC)C(=O)Oc1c(Cl)cc(Cl)c2cccnc12 do in these assays?
DT40 TDP1 no CPT: inconclusive; HT1080 IDH1KD tx: -14%; DT40 TDP1 CPT: 18%; HT1080-NT tox: -6%; ELG1 DNA repair: -9%; IL-1B inflam inh: -1

How did O=C(COc1ccc(Br)cc1)NCCCNC(=O)c1cccnc1 do in these assays?
DT40 TDP1 no CPT: inconclusive; HT1080 IDH1KD tx: 10µM*; DT40 TDP1 CPT: inconclusive; HT1080-NT tox: inconclusive; ELG1 DNA repair: 1%; IL-1B inflam inh: -12

How did COc1ccc2c(c1)c(=O)c(C(=O)c1ccc(C)cc1)cn2CC(=O)Nc1ccc(F)cc1 do in these assays?
DT40 TDP1 no CPT: 16µM*; HT1080 IDH1KD tx: -24%; DT40 TDP1 CPT: inconclusive; HT1080-NT tox: -25%; ELG1 DNA repair: -8%; IL-1B inflam inh: -15

Results for CC(C)CNC(=O)C(=O)NNC(=O)c1ccco1 ?
DT40 TDP1 no CPT: 8%; HT1080 IDH1KD tx: 32%; DT40 TDP1 CPT: 22%; HT1080-NT tox: 5%; ELG1 DNA repair: -6%; IL-1B inflam inh: -8

What do the screens show for `C=CCn1c(=O)c2ccccc2n2c(SCC(=O)NCC)nnc12`?
DT40 TDP1 no CPT: 3%; HT1080 IDH1KD tx: 10%; DT40 TDP1 CPT: -7%; HT1080-NT tox: 7%; ELG1 DNA repair: -9%; IL-1B inflam inh: 0

How did C=CC1=C(C)C2=CC3=NC(=C(CC(=O)[O-])C4=NC(=C(C)C4=C([O-])[O-])C=c4[n-]c(c(C)c4CC)=CC1=N2)C(CCC(=O)[O-])C3C.[Cu+2].[Na+].[Na+].[Na+] (stereo unspecified) do in these assays?
DT40 TDP1 no CPT: -28%; DT40 TDP1 CPT: inconclusive

How did CCCCNC(=O)Nc1nc2ccccc2s1 do in these assays?
DT40 TDP1 no CPT: inconclusive; HT1080 IDH1KD tx: 19%; DT40 TDP1 CPT: inconclusive; HT1080-NT tox: 1%; ELG1 DNA repair: inconclusive; IL-1B inflam inh: -78*

What do the screens show for `CC(=NNc1ccc([N+](=O)[O-])cn1)c1ccccc1`?
DT40 TDP1 no CPT: 5%; HT1080 IDH1KD tx: 2%; DT40 TDP1 CPT: -7%; HT1080-NT tox: 10%; IL-1B inflam inh: 0

Results for Cc1cccc(NC(=O)CCCCC(=O)Nc2cccc(C)c2)c1 ?
DT40 TDP1 no CPT: -13%; HT1080 IDH1KD tx: 0%; DT40 TDP1 CPT: 17%; HT1080-NT tox: 3%; IL-1B inflam inh: 9

How did CC(C)C[C@H](NC(=O)[C@@H]1Cc2c([nH]c3ccccc23)C2c3ccccc3C(=O)N21)C(=O)NCC1CCCO1 (stereo partly specified) do in these assays?
DT40 TDP1 no CPT: inconclusive; HT1080 IDH1KD tx: -9%; DT40 TDP1 CPT: 16µM*; HT1080-NT tox: -7%; ELG1 DNA repair: -24%; IL-1B inflam inh: -20

Results for O=C(Nc1ccccc1OC(F)F)c1cccc(S(=O)(=O)N2CCCC2)c1 ?
DT40 TDP1 no CPT: inconclusive; HT1080 IDH1KD tx: -1%; DT40 TDP1 CPT: inconclusive; HT1080-NT tox: 4%; ELG1 DNA repair: 15%; IL-1B inflam inh: 10
